Integrin act MD: activators of alpha7 integrin expression for muscular dystrophy. alpha7betagal myoblasts, beta-gal FDG fluorescence, 48 h. Potency, µM (series often up to 38.3 µM), inactives show at the top dose activation, hits mostly activators. 0.064% of 350,000 active;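 further: potency means the concentration at half of the fitted maximal effect; 100% = response of the positive control SU9516; nearly all actives have a fitted effect of over 60% in size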
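alpha7betagal+/- myoblasts (passage 13, 250/well) treated 48 h at 37C with compounds at 1:260 dilution of DMSO stock. Lysed, then beta-galactosidase activity read as FDG fluorescence (ex 480/em 540) after 30 min, with pre-read for autofluorescence.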
Giardia kill: kills Giardia lamblia; activity change, % at 7.66 µM, hits read low; 0.15% of 340,000 active; Giardia lamblia trophozoite viability; in the data active means activity change below about -80%; inconclusive means between about -30% and that limit;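 further: parasites exposed to compound for two days anaerobically before the ATP read; on the % scale 0 is the no-effect control and ±100 the full control effect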
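Luminescent ATP signal served as the viability read-out, measured 15-30 min after adding ATP detection reagent to trophozoites that had been incubated with compounds for 48 hrs at 37 deg C anaerobically at 100 cells/well.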
ERG-DNA inh: inhibitors of human ERG Ets domain-DNA interaction. P11308. fluorescence polarization, His-ERG Ets domain / labelled DNA. Potency, µM (titrated, usually from 76.9 µM), without a hit: at the top dose FP activity, negative = inhibition, hits mostly inhibitors. 0.028% of 370,000 active; active means well fitted inhibition curve with a large enough effect in the polarisation, with a control signal flat; inconclusive means small, poorly fitted or top-dose-only effect, or effect the other way, or a change in a side signal; inactive means no such curve, though single readings can be large or run the other way; the % refers to the polarisation;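 further: polarization taken with two DNA probes labelled with fluorescein and Texas red; potency means the concentration at half of the fitted maximal effect; % of control where 0% means no effect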
Target sequence (P11308 whole entry, looked up, the tested form may be a part): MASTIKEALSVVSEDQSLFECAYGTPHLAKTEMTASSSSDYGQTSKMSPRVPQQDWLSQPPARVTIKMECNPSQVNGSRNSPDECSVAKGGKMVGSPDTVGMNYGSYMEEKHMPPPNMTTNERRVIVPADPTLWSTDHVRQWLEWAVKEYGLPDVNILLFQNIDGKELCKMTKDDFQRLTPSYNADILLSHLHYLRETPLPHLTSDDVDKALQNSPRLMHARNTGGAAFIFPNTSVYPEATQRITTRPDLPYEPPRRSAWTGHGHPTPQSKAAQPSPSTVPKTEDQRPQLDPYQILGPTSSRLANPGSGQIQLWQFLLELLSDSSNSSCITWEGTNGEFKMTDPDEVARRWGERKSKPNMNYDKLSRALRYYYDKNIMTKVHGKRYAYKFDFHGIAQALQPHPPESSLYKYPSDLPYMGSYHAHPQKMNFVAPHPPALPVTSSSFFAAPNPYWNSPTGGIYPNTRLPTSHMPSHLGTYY
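His-tagged ERG Ets domain (1 uM in the protein solution; 300mM KCl, 50mM Tris-HCl, 1mM EDTA, 1mM DTT, pH 7.5) received compound, then a probe mix of 5 nM fluorescein-DNA and 100nM Texas-615-DNA. Fluorescence polarization was read for both dyes.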
RORgamma inh: blocks mouse ROR gamma transcriptional activity; Drosophila S2 Gal4-RORgamma UAS-luciferase reporter, 20 h; Potency, µM (highest dose often 53.6 µM), without a hit: at the top dose activity change, negative = inhibition, usual class: inhibitors; 5.4% of 310,000 active; AID 2551; further: potency means the concentration at half of the fitted maximal effect; on the % scale 0 is the no-effect control and ±100 the full control effect; nearly all actives have a fitted effect of over 60% in size
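ROR gamma transcriptional activity was tracked as Gal4-UAS luciferase output in stably transfected Drosophila Schneider cells, with compound added 1 hr before 700 uM copper sulfate induction and a 20 hr ambient-temperature incubation.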
VP16 counter: inhibits Gal4-VP16 luciferase reporter, ROR gamma counter-screen | Drosophila S2 Gal4-VP16 UAS-luciferase, luminescence, 20 h | Potency, µM (highest dose often 53.6 µM), inactives show at the top dose activity, negative = inhibition, hits mostly inhibitors | 3.5% of 310,000 active;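 further: Gal4-VP16 expression switched on by copper sulfate through the metallothionein promoter; potency means the concentration at half of the fitted maximal effect; on the % scale 0 is the no-effect control and ±100 the full control effect; nearly all actives have a fitted effect of over 50% in size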
Active calls of the source: *; ? = inconclusive; nt = not tested or not shown; [ ] = remark or other dose. The sample as a whole holds a higher share of hits than the screen did. Unless noted, the call rests on the fitted dose curve; in most records, active means well fitted curve in the direction sought with a large enough effect; inconclusive means small, poorly fitted or top-dose-only effect, or another doubt; inactive means no such curve, though single readings can be large; an effect the other way counts as inactive or inconclusive.

SMILES | Integrin act MD | Giardia kill | ERG-DNA inh | RORgamma inh | VP16 counter
CS(=O)(=O)c1ccccc1-c1nnc(NC(=O)c2ccc(S(=O)(=O)N3CCCC3)cc2)o1 | 13% | -3 | -3% | nt | nt
COc1ccc(/C=C/C(=O)c2ccc(O)cc2O)cc1OC | nt | nt | nt | 2µM* | ?
CCc1c(C)nc2cc(-c3ccc(OC)c(OC)c3)nn2c1NCC1CC1 | -16% | -18 | -12% | 11µM* | 4.5µM*
COc1ccc(-c2nc(-c3ccccc3)oc2NC(C)C)cc1 | nt | nt | nt | -3% | -4%
Cc1ccc2sc(-c3ccc(N)cc3)nc2c1 | nt | nt | 2% | nt | nt
CCOC(=O)c1ccc(-n2c(N)c(C(=O)OC)c3nc4ccccc4nc32)cc1 | nt | nt | 9% | nt | nt
COc1cccc(C(=O)NCC(=O)N2CCC3(CC2)NCCc2[nH]cnc23)c1 | 11µM* | -24 | -2% | -6% | -1%
Cc1ccc(C)c(NC(=S)NCCSc2ccc(Cl)cc2)c1 | 19% | -4 | -3% | 2.5µM* | 5µM*
COc1cc(OC)c(OC)cc1C=Cc1ccc2ccccc2n1 | -3% | nt | nt | nt | nt
CC1(C)Cc2ccccc2-c2n[nH]c(=S)n21 | 22% | 5 | nt | 2.8µM* | 0.89µM*
C=C1C(=O)OC2C1CC/C(C)=C/CCC1(C)OC21 (stereo not drawn) | nt | nt | nt | 4.5µM* | 4µM*
COC(=O)C1(C)COP(=O)(NC23CC4CC(CC(C4)C2)C3)OC1 (stereo not drawn) | 0% | -1 | 1% | nt | nt
O=C(Nc1cccnc1N1CCOCC1)c1cc2ccccc2oc1=O | 44% | 16 | 7% | 31% | -4%
O=C1C[C@@H](O)[C@@H](O)[C@@H]2[C@H]3C(=O)N(c4ccc(F)cc4F)C(=O)[C@@H]3CC[C@H]12 | nt | nt | nt | -4%[10 µM] | 0%[10 µM]
CCOC(=O)c1c(NC(=O)COc2cccc3c2CCN(CC)C3=O)sc2c1CCC2 | 11% | 3 | -4% | 8% | 4%
O=C(CCNC(=O)c1ccc(Cl)cc1)Nc1nc2ccccc2[nH]1 | -4% | 12 | 1% | nt | nt
COc1cc(NC(=O)Cc2nn(C)c(=O)c3ccccc23)cc(OC)c1 | -25% | 15 | 10% | ? | ?
CC(C)N(Cc1ccccc1)C(=O)c1nc(-c2ccc(Cl)cc2)n2c1CCCCC2 | nt | nt | 1% | nt | nt
Cc1cc(C)cc(-n2c(C)cc(/C=N/NC(=O)c3cccc([N+](=O)[O-])c3C)c2C)c1 | -31% | -10 | 3% | 2.8µM* | 4.5µM*
CCOC(=O)c1cnc2ccccc2c1NCc1ccco1 | -12% | 5 | -11% | 6.3µM* | ?
CC(NCc1ccc(-c2ccccc2)cc1)C(O)c1ccccc1 (stereo not drawn) | -62% | 1 | -1% | ? | 2.8µM*
COc1ccc(NC(=S)NC23CN4CN(CN(C4)C2)C3)c(OC)c1 | -9% | 6 | 6% | 2% | -3%
C(=N\n1cnnc1)/c1cccc(Oc2ccccc2)c1 | -8% | 0 | -4% | 20% | 4%
COc1ccc(/C=C/C(=O)NC(=S)N2CCN(C)CC2)cc1 | 5% | 22 | 5% | 5.6µM* | ?
Cc1ccccc1OCCCCn1cnc2ccccc21 | 0% | -2 | -5% | -101% | 10µM*
SMILES | Integrin act MD | Giardia kill | ERG-DNA inh | RORgamma inh | VP16 counter
Cc1ccnc(SCc2ccc(C(=O)O)cc2)n1 | 5% | 14 | 1% | -20% | -8%
O=C(COC(=O)C1C2CC3OC(=O)C1C3C2)Nc1ccccc1 (stereo not drawn) | 11% | 21 | -8% | -41% | 0%
CN(C#N)c1nccc(-c2cccs2)n1 | 11µM* | -20 | -2% | -1% | ?
CCOC(=O)C/C(=N\Nc1ncnc2ccccc12)c1ccccc1 | 22% | -20 | -2% | 6.3µM* | 6.3µM*
O=C(N/N=C(\c1ccccc1)c1cccnc1)c1cccc(F)c1 | -51% | -14 | 9% | 0.13µM* | nt
Brc1cccc(-c2nnc3n2CCCCC3)c1 | 17% | -14 | -1% | -11% | -1%
Cc1ccc(Cl)cc1NC(=O)Cn1c(=O)n(C(C)C)c(=O)c2oc3ccccc3c21 | nt | nt | 0% | nt | nt
